Screening data deposited in PubChem BioAssay by National Center for Advancing Translational Sciences (NCATS).
Luciferase inh: Firefly luciferase inhibition profiling of diverse chemical library using quantitative high-throughput screening | Luciferin 4-monooxygenase (Photinus pyralis), P08659 | Potency, µM (titrated, usually from 115 µM), usual class: inhibitors | purified P. pyralis luciferase, luminescence, biochemical | 76,000 compounds, 2.5% hits; also: nearly all actives have a fitted effect of over 65% in size
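Inhibitors were tested against purified firefly luciferase in a biochemical, low-substrate format (both substrates at 10uM) and luminescence measured with a CCD imager.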
hNpr1 antagonist: Natriuretic polypeptide receptor (hNpr1) antagonism - Primary qHTS; HEK293 hNpr1 GloSensor cGMP, ANP-stimulated luminescence; Potency, µM (top dose mostly 46.3 µM), most hits filed as inhibitors; 76,000 compounds, 1.6% hits; calls by dose curve; also: nearly all actives have a fitted effect of over 60% in size
Target sequence (P16066 whole entry, looked up): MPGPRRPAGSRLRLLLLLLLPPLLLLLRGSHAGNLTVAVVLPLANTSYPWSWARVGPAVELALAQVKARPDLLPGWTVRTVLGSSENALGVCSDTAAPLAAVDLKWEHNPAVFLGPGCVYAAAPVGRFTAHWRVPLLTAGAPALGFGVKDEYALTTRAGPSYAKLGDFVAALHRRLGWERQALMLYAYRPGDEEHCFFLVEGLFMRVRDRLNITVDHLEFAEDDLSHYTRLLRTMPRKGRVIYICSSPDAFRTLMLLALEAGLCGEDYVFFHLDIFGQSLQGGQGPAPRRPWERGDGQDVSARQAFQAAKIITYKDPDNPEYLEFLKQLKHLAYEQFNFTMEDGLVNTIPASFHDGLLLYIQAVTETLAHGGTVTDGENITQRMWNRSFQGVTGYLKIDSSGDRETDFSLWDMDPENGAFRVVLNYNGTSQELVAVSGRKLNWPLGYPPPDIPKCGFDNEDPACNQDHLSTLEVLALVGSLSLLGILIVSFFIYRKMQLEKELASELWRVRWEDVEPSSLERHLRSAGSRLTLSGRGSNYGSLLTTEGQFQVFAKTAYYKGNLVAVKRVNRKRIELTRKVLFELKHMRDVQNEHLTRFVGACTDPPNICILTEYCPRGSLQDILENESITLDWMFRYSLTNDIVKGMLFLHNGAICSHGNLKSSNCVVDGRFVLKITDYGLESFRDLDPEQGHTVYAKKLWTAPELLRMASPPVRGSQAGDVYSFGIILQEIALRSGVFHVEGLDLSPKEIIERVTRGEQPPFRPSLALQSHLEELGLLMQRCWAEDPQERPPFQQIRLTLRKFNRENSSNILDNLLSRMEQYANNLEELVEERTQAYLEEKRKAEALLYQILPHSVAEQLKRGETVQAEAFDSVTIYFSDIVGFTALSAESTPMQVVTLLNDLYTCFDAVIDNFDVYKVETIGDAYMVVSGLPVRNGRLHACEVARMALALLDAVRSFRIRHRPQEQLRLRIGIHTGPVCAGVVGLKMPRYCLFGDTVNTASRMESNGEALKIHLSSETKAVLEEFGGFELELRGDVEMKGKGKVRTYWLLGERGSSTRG
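Compound pre-incubated 30 min at room temperature on GloSensor-loaded HEK293 cells stably carrying hNpr1 and the pGS-40F cGMP biosensor. Stimulation uses hNppA at 0.1 nM final; luminescence is taken at baseline and 20 min post-agonist.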
HEK cytotox: Cytotoxic Profiling in HEK 293 Cell Line of Diverse Libraries Using Quantitative High-Throughput Screening; HEK 293 viability, ATP luminescence (CellTiter-Glo), 48-72 h; Potency, µM (titrated, usually from 115 µM), most hits filed as inhibitors; 94,000 compounds, 6.6% hits; also: nearly all actives have a fitted effect of over 60% in size
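250 HEK 293 cells/well; compound by pintool; incubated 48 or 72 hr at 37 degree Celsius; CellTiter-Glo added, 10 min RT, luminescence imaged.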
NIH3T3 tox: Cytotoxic Profiling in NIH 3T3 Cell Line of Diverse Libraries Using Quantitative High-Throughput Screening; NIH 3T3 viability, CellTiter-Glo ATP luminescence, 48-72 h; Potency, µM (series often up to 96.7 µM), hits mostly inhibitors; 94,000 compounds, 4.3% hits; AID 1345082, 2018; also: nearly all actives have a fitted effect of over 55% in size
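First NIH 3T3 cells are plated at 400 cells/well; next compound is pinned in; then plates incubate 48 or 72 hr at 37 °C; finally CellTiter-Glo is added and luminescence read after 10 min.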
Large screens that a line does not name were inactive. Compounds with a hit are over-represented: about 11% of the library has one in this group of screens. Unless noted, calls follow the shape of the dose curve; as a rule, active = well fitted curve in the direction sought with a large enough effect; inconclusive = small, poorly fitted or top-dose-only effect, or another doubt; inactive = no such curve, though single readings can be large; an effect the other way counts as inactive or inconclusive.

COc1ccc(-c2n[nH]c3c2CC(=O)N(CCOc2ccccc2)C3)cc1F	HEK cytotox 100µM, NIH3T3 tox inconclusive
Cc1nn(-c2ccc(F)cc2)c(Oc2cccc(F)c2)c1CCC(=O)N1CCSCC1	HEK cytotox 35.5µM, NIH3T3 tox inconclusive
C#CCNC(=O)c1nc2sccn2c1-c1cccnc1	none (no result: Luciferase inh, hNpr1 antagonist)
Cc1ccc(-c2nnc3ccc(NCCN(C)C)nn23)nc1	NIH3T3 tox inconclusive
COCCNc1ncccc1-c1noc([C@@H]2CCCN2Cc2cccc(C#N)c2)n1	HEK cytotox 71µM, NIH3T3 tox inconclusive
CN(C)C1CCN(Cc2cc3cc4c(cc3nc2-c2ccc(Cl)cc2)OCO4)C1 (centres undefined)	Luciferase inh 28µM, HEK cytotox inconclusive, NIH3T3 tox inconclusive
COC1CCN(CC2CCCCCN2C(=O)NC2CCCC2)CC1 (centres undefined)	none
Cc1ccc(-n2c(C3CCN(C(=O)c4ccc(F)c(Cl)c4)CC3)n[nH]c2=O)cc1	NIH3T3 tox 13µM
O=C(Nc1ccccc1)Nc1ccc([C@@H](O)[C@H]2COCC(=O)N2Cc2ccc(F)cc2)cc1	Luciferase inh inconclusive, HEK cytotox 79.4µM, NIH3T3 tox inconclusive
O=C(Cn1ccn2nc(-c3ccccc3)c(CO)c2c1=O)Nc1cccc(Br)c1	HEK cytotox inconclusive
COc1ccc(NC(=O)N2CCc3c(C(=O)NCCCN(C)C)cccc32)cc1	Luciferase inh 35µM
OC(c1cccc(C(F)(F)F)c1)c1nc(Nc2ccccc2)n[nH]1 (centres undefined)	HEK cytotox 89.1µM, NIH3T3 tox inconclusive
CN1c2cc(C(=O)Nc3ccc(F)cc3)ccc2C(=O)N2CCCCCC21 (centres undefined)	Luciferase inh 25µM, HEK cytotox inconclusive, NIH3T3 tox inconclusive
CCCCc1cc(C[C@@H]2C[C@H](NC(=O)c3cccc(F)c3)C2(C)C)no1	hNpr1 antagonist inconclusive, HEK cytotox 63µM, NIH3T3 tox 63µM
O=C1NC(=NC2CCCC2)C2(CCCN(Cc3ccc(F)cc3)C2)N1c1cccnc1 (centres undefined)	NIH3T3 tox 16µM (no result: Luciferase inh, hNpr1 antagonist)
Cc1ncc(-c2ccc(F)c3cccnc23)nc1C	none
COc1cccc(-c2ccc(CN3CCCC(NC(=O)c4ccccc4Cl)C3)cc2)c1 (centres undefined)	HEK cytotox 20µM, NIH3T3 tox 28.2µM (no result: Luciferase inh, hNpr1 antagonist)
COc1cccc(-c2cc(C3CCN(C(=O)Nc4ccc(F)cc4F)CC3)[nH]n2)c1	HEK cytotox inconclusive, NIH3T3 tox inconclusive
COc1cccc(CNC(=O)C2CCN(C(=O)c3ncn4c3COC(c3ccccc3)C4)CC2)c1 (centres undefined)	Luciferase inh 22µM
CCn1ccnc1CN(CC1CCN(CCc2ccccc2C)CC1)C1CCCC1	HEK cytotox inconclusive, NIH3T3 tox inconclusive
CCc1ccc(CNC(=O)[C@H]2CCC[C@H]2NC(=O)c2ccc(OC)cc2)cc1	none
COc1ccc(OC)c(-c2ncc3c(n2)OCCN(c2cccc(C(F)(F)F)c2)C3=O)c1	NIH3T3 tox inconclusive
Cc1ccccc1CN1Cc2nc(Nc3ccccc3)ccc2OCC1=O	HEK cytotox 71µM, NIH3T3 tox inconclusive
Cc1ccc2[nH]c(CN3CCC(c4cccc(C#N)c4)CC3)cc(=O)c2c1	hNpr1 antagonist inconclusive, HEK cytotox inconclusive, NIH3T3 tox inconclusive
COc1ccc(Nc2ccnc(N3CCC(N[S+](C)(=O)[O-])CC3)n2)cc1	HEK cytotox inconclusive (no result: Luciferase inh, hNpr1 antagonist)
CN(C)c1ccc(C(=O)N2CCC(n3cc(-c4nc(-c5ccccc5)no4)nn3)C2)cc1 (centres undefined)	Luciferase inh inconclusive, HEK cytotox 44.7µM, NIH3T3 tox inconclusive
COc1ccc(C(=O)N2CCC(c3n[nH]c(=O)n3-c3ccc(C)cc3)CC2)cc1OC	NIH3T3 tox inconclusive
N#CC1CCN(C(=O)c2cc(-c3cccs3)c3cccn3n2)CC1	HEK cytotox 79µM, NIH3T3 tox inconclusive (no result: Luciferase inh, hNpr1 antagonist)
CC(c1ccc(-c2ccc(N3CCN(C)CC3)nn2)cc1)N1CCCCC1 (centres undefined)	HEK cytotox inconclusive
COC(=O)[C@H](Cc1ccccc1)NC1CCN(c2cccc(NC(=O)CC3CCCC3)c2)CC1	hNpr1 antagonist inconclusive, HEK cytotox 40µM, NIH3T3 tox inconclusive
c1ccc(CCc2noc(-c3ccc(NCCN4CCCC4)nc3)n2)cc1	Luciferase inh inconclusive, HEK cytotox inconclusive, NIH3T3 tox inconclusive
Cn1ncc2c(C(=O)N3CCC(C#N)CC3)cc(-c3ccc(Cl)nc3)nc21	none (no result: Luciferase inh, hNpr1 antagonist)
CCN1c2cc(C(=O)Nc3cccc(C(F)(F)F)c3)ccc2C(=O)N2CCCCC21 (centres undefined)	HEK cytotox 28.2µM, NIH3T3 tox inconclusive
Cc1ccc(C2Cn3nnc(C(=O)N4CCC(C(=O)NC5CCc6ccccc65)CC4)c3CO2)cc1 (centres undefined)	Luciferase inh inconclusive, HEK cytotox inconclusive, NIH3T3 tox inconclusive
COc1ccc(C(=O)NC2CCN(Cc3cccc(-c4ccc(SC)cc4)c3)CC2)cc1	none (no result: Luciferase inh, hNpr1 antagonist)
CCNC(=O)CCc1c(CC)nn(-c2ccccc2)c1Oc1ccccc1F	HEK cytotox inconclusive, NIH3T3 tox inconclusive
COc1ccc(-c2ccnc3nc(-c4cccs4)nn23)cc1	Luciferase inh inconclusive, HEK cytotox inconclusive, NIH3T3 tox inconclusive
CC[C@H]1CN(S(=O)(=O)c2c(C)noc2C)CC[C@H]1CC(=O)NCc1cccc2ccccc12	HEK cytotox 22µM, NIH3T3 tox inconclusive
Cn1cccc1CN1CCC2(CC1)CC(=O)N(c1ccccc1)c1ccccc1O2	HEK cytotox 22.4µM, NIH3T3 tox 39.8µM
Cc1cc(C(F)(F)F)nn1CC(=O)N1CCC(Cn2c(C)cnc2-c2ccccc2)CC1	none (no result: Luciferase inh, hNpr1 antagonist)
CCc1ccc(-c2nc(C3CC(=O)N(c4ccc(OC)cc4)C3)no2)cc1 (centres undefined)	HEK cytotox inconclusive, NIH3T3 tox inconclusive
Cc1ccccc1NC(=O)N1c2ccccc2CC1c1noc(C2CCOCC2)n1 (centres undefined)	none
COc1ccc(-c2noc([C@@H]3C[C@H](NCc4ccc(S(C)(=O)=O)cc4)CN3C)n2)cc1	Luciferase inh 45µM, hNpr1 antagonist inconclusive, HEK cytotox inconclusive
Cn1ncc(N2CCC(NC(=O)Cc3ccsc3)CC2)cc1=O	none
CCc1nc2c(c(-c3ccc(Cl)cc3)n1)CN(Cc1ccc(OC(F)(F)F)cc1)CC2	HEK cytotox inconclusive, NIH3T3 tox 25.1µM
CN1c2cc(C(=O)Nc3cccc(C#N)c3)ccc2C(=O)N2CCCCCC21 (centres undefined)	Luciferase inh 28µM, HEK cytotox inconclusive, NIH3T3 tox inconclusive
CC(C)(C)NC(=O)N1CCC(Oc2ncccc2C(=O)N2CCOCC2)C1 (centres undefined)	none
Fc1ccc(Nc2cc3c(cn2)CN(Cc2ccccc2)CCN3)cc1	Luciferase inh inconclusive, NIH3T3 tox 32µM
CN1CC(=O)N(c2cccnc2)Cc2c(NCC3CC3)ncnc21	none
